According to PubChem BioAssay AID1159580 (chemical genetic matrix, 2015):
Hit rate of the full screen: of about 5,500 compounds, about 2,000 (36%) were called active. Roughly 18% stayed inconclusive and do not appear here. Rule as the data show it: active = normalized growth mostly below about 0.91 (no sharp cut-off); inconclusive = no clear call, values can overlap the other calls; inactive = mostly above about 0.92. This is one part of the list.

Assay: chemical genetic growth profiling, strain panel (AID 1159580);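 also: tested at 20 µM; growth read once vehicle control cultures reached saturation at 30 °C; 1 = growth at the plate median or of vehicle wells; lower values mean less growth of the strain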
Details: growth OD

Measured: normalized growth

C[C@@H]1CC(Cl)CC[C@H]1C(=O)OC(C)(C)C (some centres not stated)
inactive: S. cerevisiae deletion strains, locus YJR075W, strain HOC1, stronger effect = lower value 0.964 | S. cerevisiae deletion strains, locus YKL009W, strain mrt4, stronger effect = lower value 1 | S. cerevisiae deletion strains, locus YKL068W, stronger effect = lower value 0.98 | S. cerevisiae deletion strains, locus YKL085W, strain MDH1 (second series), stronger effect = lower value 0.977 | S. cerevisiae deletion strains, locus YKL085W, strain MDH1, stronger effect = lower value 0.977 | S. cerevisiae deletion strains, locus YKL160W, strain elf1, stronger effect = lower value 1.02 | S. cerevisiae deletion strains, locus YKL190W, strain CNB1, stronger effect = lower value 0.981 | S. cerevisiae deletion strains, locus YKR001C, strain vps1, stronger effect = lower value 1.01 | S. cerevisiae deletion strains, locus YKR026C, strain gcn3, stronger effect = lower value 0.985 | S. cerevisiae deletion strains, locus YKR091W, strain srl3, stronger effect = lower value 0.982 | S. cerevisiae deletion strains, locus YLL001W, strain dnm1, stronger effect = lower value 0.979 | S. cerevisiae deletion strains, locus YLL026W, stronger effect = lower value 0.983 | S. cerevisiae deletion strains, locus YLL041C, strain sdh2, stronger effect = lower value 0.982 | S. cerevisiae deletion strains, locus YLR027C, strain aat2, stronger effect = lower value 0.982 | S. cerevisiae deletion strains, locus YLR039C, strain RIC1, stronger effect = lower value 1 | S. cerevisiae deletion strains, locus YLR058C, strain SHM2, stronger effect = lower value 0.991 | S. cerevisiae deletion strains, locus YLR102C, strain apc9, stronger effect = lower value 0.991 | S. cerevisiae deletion strains, locus YLR113W, strain HOG1, stronger effect = lower value 0.999 | S. cerevisiae deletion strains, locus YLR221C, strain rsa3, stronger effect = lower value 1.01 | S. cerevisiae deletion strains, locus YLR258W, strain gsy2, stronger effect = lower value 0.97 | S. cerevisiae deletion strains, locus YLR262C, strain YPT6 (second series), stronger effect = lower value 0.965 | S. cerevisiae deletion strains, locus YLR262C, strain YPT6, stronger effect = lower value 0.957 | S. cerevisiae deletion strains, locus YLR268W, strain sec22, stronger effect = lower value 0.976 | S. cerevisiae deletion strains, locus YLR320W, strain mms22, stronger effect = lower value 0.954 | S. cerevisiae deletion strains, locus YLR330W, strain CHS5, stronger effect = lower value 0.99 | S. cerevisiae deletion strains, locus YLR342W, strain FKS1 (second series), stronger effect = lower value 1.05 | S. cerevisiae deletion strains, locus YLR342W, strain FKS1, stronger effect = lower value 0.98 | S. cerevisiae deletion strains, locus YLR357W, strain rsc2, stronger effect = lower value 0.985 | S. cerevisiae deletion strains, locus YLR370C, strain arc18, stronger effect = lower value 0.991 | S. cerevisiae deletion strains, locus YLR371W, strain rom2, stronger effect = lower value 1 | S. cerevisiae deletion strains, locus YLR384C, strain iki3, stronger effect = lower value 0.982 | S. cerevisiae deletion strains, locus YLR418C, strain cdc73, stronger effect = lower value 0.972 | S. cerevisiae deletion strains, locus YML016C, strain PPZ1, stronger effect = lower value 0.992 | S. cerevisiae deletion strains, locus YML032C, strain rad52, stronger effect = lower value 0.967 | S. cerevisiae deletion strains, locus YML120C, strain ndi1, stronger effect = lower value 1 | S. cerevisiae deletion strains, locus YML124C, strain tub3, stronger effect = lower value 0.983 | S. cerevisiae deletion strains, locus YMR058W, strain fet3, stronger effect = lower value 0.976 | S. cerevisiae deletion strains, locus YMR078C, strain ctf18, stronger effect = lower value 0.985 | S. cerevisiae deletion strains, locus YMR125W, strain sto1, stronger effect = lower value 0.962 | S. cerevisiae deletion strains, locus YMR129W, stronger effect = lower value 0.961 | S. cerevisiae deletion strains, locus YMR205C, strain PFK2, stronger effect = lower value 0.928 | S. cerevisiae deletion strains, locus YMR223W, strain ubp8, stronger effect = lower value 1.04 | S. cerevisiae deletion strains, locus YMR231W, strain pep5, stronger effect = lower value 0.995 | S. cerevisiae deletion strains, locus YMR263W, strain SAP30, stronger effect = lower value 0.976 | S. cerevisiae deletion strains, locus YMR307W, strain GAS1, stronger effect = lower value 1 | S. cerevisiae deletion strains, locus YNL067W, strain RPL9B, stronger effect = lower value 0.959 | S. cerevisiae deletion strains, locus YNL071W, strain lat1, stronger effect = lower value 0.985 | S. cerevisiae deletion strains, locus YNL128W, strain TEP1, stronger effect = lower value 0.971 | S. cerevisiae deletion strains, locus YNL153C, strain GIM3, stronger effect = lower value 0.986 | S. cerevisiae deletion strains, locus YNL183C, strain NPR1, stronger effect = lower value 0.948 | S. cerevisiae deletion strains, locus YNL209W, strain ssb2, stronger effect = lower value 0.989 | S. cerevisiae deletion strains, locus YNL233W, strain BNI4, stronger effect = lower value 0.997 | S. cerevisiae deletion strains, locus YNL248C, strain rpa49, stronger effect = lower value 1.01 | S. cerevisiae deletion strains, locus YNL250W, strain rad50, stronger effect = lower value 0.987 | S. cerevisiae deletion strains, locus YNL271C, strain bni1, stronger effect = lower value 0.976 | S. cerevisiae deletion strains, locus YNL298W, strain CLA4, stronger effect = lower value 0.979 | S. cerevisiae deletion strains, locus YNL307C, strain MCK1, stronger effect = lower value 0.995 | S. cerevisiae deletion strains, locus YNL322C, strain KRE1 (second series), stronger effect = lower value 0.996 | S. cerevisiae deletion strains, locus YNL322C, strain KRE1, stronger effect = lower value 0.956 | S. cerevisiae deletion strains, locus YNR049C, strain mso1, stronger effect = lower value 0.971 | S. cerevisiae deletion strains, locus YNR052C, strain pop2, stronger effect = lower value 0.989 | S. cerevisiae deletion strains, locus YOL006C, strain TOP1, stronger effect = lower value 0.991 | S. cerevisiae deletion strains, locus YOL012C, strain htz1 0.765 | S. cerevisiae deletion strains, locus YOL147C, strain pex11, stronger effect = lower value 0.992 | S. cerevisiae deletion strains, locus YOR001W, strain rrp6, stronger effect = lower value 1 | S. cerevisiae deletion strains, locus YOR061W, strain CKA2, stronger effect = lower value 0.993 | S. cerevisiae deletion strains, locus YOR069W, strain VPS5, stronger effect = lower value 0.989 | S. cerevisiae deletion strains, locus YOR070C, strain gyp1, stronger effect = lower value 0.991 | S. cerevisiae deletion strains, locus YOR080W, strain dia2, stronger effect = lower value 0.98 | S. cerevisiae deletion strains, locus YOR083W, strain WHI5, stronger effect = lower value 1.04 | S. cerevisiae deletion strains, locus YOR106W, strain vam3, stronger effect = lower value 1 | S. cerevisiae deletion strains, locus YOR136W, strain idh2, stronger effect = lower value 0.996 | S. cerevisiae deletion strains, locus YOR144C, strain elg1, stronger effect = lower value 0.991 | S. cerevisiae deletion strains, locus YOR184W, strain ser1, stronger effect = lower value 0.935 | S. cerevisiae deletion strains, locus YOR231W, strain MKK1, stronger effect = lower value 1.01 | S. cerevisiae deletion strains, locus YOR265W, strain rbl2, stronger effect = lower value 0.986 | S. cerevisiae deletion strains, locus YOR270C, strain vph1, stronger effect = lower value 0.928 | S. cerevisiae deletion strains, locus YOR290C, strain snf2, stronger effect = lower value 0.92 | S. cerevisiae deletion strains, locus YOR316C, strain cot1, stronger effect = lower value 0.969 | S. cerevisiae deletion strains, locus YPL051W, strain arl3, stronger effect = lower value 1 | S. cerevisiae deletion strains, locus YPL055C, strain LGE1, stronger effect = lower value 0.864 | S. cerevisiae deletion strains, locus YPL078C, strain atp4, stronger effect = lower value 1 | S. cerevisiae deletion strains, locus YPL106C, strain sse1, stronger effect = lower value 0.962 | S. cerevisiae deletion strains, locus YPL240C, strain hsp82, stronger effect = lower value 0.982 | S. cerevisiae deletion strains, locus YPL241C, strain CIN2, stronger effect = lower value 0.997 | S. cerevisiae deletion strains, locus YPL256C, strain CLN2, stronger effect = lower value 1.01 | S. cerevisiae deletion strains, locus YPR119W, strain clb2, stronger effect = lower value 0.977 | S. cerevisiae deletion strains, locus YPR141C, strain kar3, stronger effect = lower value 0.979 | S. cerevisiae deletion strains, locus YPR163C, strain tif3, stronger effect = lower value 0.992 | S. cerevisiae deletion strains, locus YPR167C, strain met16, stronger effect = lower value 0.977 | S. cerevisiae deletion strains, strain wtn01, stronger effect = lower value 0.977 | S. cerevisiae strains, strain wild type, stronger effect = lower value 0.984
